# Measurements published in ChEMBL document CHEMBL3988442, “University of Dundee, Small-Polar-MMV Screening Library” (2021).
# Experiments:
# [1] = biological target: T1, Aspartate--tRNA(Asp/Asn) ligase (Mycobacterium tuberculosis (strain ATCC 25618 / H37Rv)) (UniProt P9WFW3); assay: Assay for Asp RNA synthetase-1 from Mycobacterium tuberculosis; format: functional; parameters: scale not given: direction of the effect not stated beside the values; conditions: 30 µM; further: in the data most compounds retested in dose-response had high values
# T1 sequence (whole entry): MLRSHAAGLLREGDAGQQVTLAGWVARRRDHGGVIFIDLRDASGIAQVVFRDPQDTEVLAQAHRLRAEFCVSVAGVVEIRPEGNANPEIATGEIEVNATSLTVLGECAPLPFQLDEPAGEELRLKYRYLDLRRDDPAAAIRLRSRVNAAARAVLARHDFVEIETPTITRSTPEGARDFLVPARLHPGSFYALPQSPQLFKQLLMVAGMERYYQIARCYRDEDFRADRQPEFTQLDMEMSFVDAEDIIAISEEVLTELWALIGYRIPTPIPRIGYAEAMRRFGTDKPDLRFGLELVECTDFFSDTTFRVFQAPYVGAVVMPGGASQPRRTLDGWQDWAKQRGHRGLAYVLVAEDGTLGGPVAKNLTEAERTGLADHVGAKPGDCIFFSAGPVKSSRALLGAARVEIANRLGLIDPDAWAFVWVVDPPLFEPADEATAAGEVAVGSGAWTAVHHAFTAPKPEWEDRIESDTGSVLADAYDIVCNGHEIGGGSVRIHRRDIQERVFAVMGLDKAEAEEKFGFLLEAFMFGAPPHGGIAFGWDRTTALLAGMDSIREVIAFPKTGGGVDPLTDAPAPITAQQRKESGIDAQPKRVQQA
# [2] = biological target: Shiga toxin 2 (Escherichia coli O157:H7) (UniProt P09385+P09386); assay: E. coli 0.157:H7 Shiga Toxin SOP - stx2 screening assay; format: functional; parameters: scale not given: direction of the effect not stated beside the values; conditions: 30 µM
compound,measurement,setting,value
Cc1ccc(F)c(OC2(C(=O)O)CCN(C(=O)N3CCCC3)CC2)c1,Percent Effect,[1],-1.17%
same,Percent Effect,[2],-2.51%
CCOC(CC)C(=O)NCCC(=O)N1CCN(c2ccccn2)CC1 (configuration not stated),Percent Effect,[1],2.61%
same,Percent Effect,[2],-11.4%
CCc1nc2n(n1)CC(NCC(=O)Nc1nccs1)CC2 (configuration not stated),Percent Effect,[1],-2.71%
same,Percent Effect,[2],2.48%
O=C(NCc1nncn1-c1ccccc1)C1CC(=O)N(CC2CC2)C1 (configuration not stated),Percent Effect,[1],-2.56%
same,Percent Effect,[2],23.5%
Cc1ccc(S(=O)(=O)Nc2ccc(-n3cccc3C(=O)O)c(C)c2)s1,Percent Effect,[1],4.34%
same,Percent Effect,[2],18.8%
O=C(c1ccc(F)cc1)N1C[C@H]2CCC[C@@]2(COCc2ccccn2)C1,Percent Effect,[1],9.3%
same,Percent Effect,[2],3.92%
COc1ccc(-n2ccc(C(=O)NCCN3CCCCC3C)n2)cc1 (configuration not stated),Percent Effect,[1],4.6%
same,Percent Effect,[2],-18.1%
CNS(=O)(=O)c1ccc(C(=O)N2CCCC(n3cccn3)C2)cc1 (configuration not stated),Percent Effect,[1],0.589%
same,Percent Effect,[2],2.6%
Cc1oc(C)c(C(=O)NCc2cccnc2N(C)C)c1C,Percent Effect,[1],-2.01%
same,Percent Effect,[2],35.3%
Cc1ncccc1NC(=O)C1=NOC2(CCN(Cc3nccs3)C2)C1 (configuration not stated),Percent Effect,[1],10.6%
same,Percent Effect,[2],-15.4%
c1ncc(Nc2nccc(C3CCCCN3CC3CCCCC3)n2)cn1 (configuration not stated),Percent Effect,[1],0.28%
same,Percent Effect,[2],-0.91%
COc1cccc(-n2c(C)cc(C(=O)O)c2C)c1,Percent Effect,[1],-3.77%
same,Percent Effect,[2],5.95%
COc1cccc(-c2noc(C3CCN(Cc4cccs4)C3)n2)c1 (configuration not stated),Percent Effect,[1],-0.868%
same,Percent Effect,[2],-30%
CO[C@H]1CCN(c2ccc(C)nn2)[C@H]1Cc1cnn(C)c1,Percent Effect,[1],1.39%
same,Percent Effect,[2],3.96%
O=C(c1cccnc1)N1CCCC(c2cc(C(F)F)n3ncnc3n2)C1 (configuration not stated),Percent Effect,[1],5.29%
same,Percent Effect,[2],8.99%
Cc1cc2c(=O)n3c(nc2s1)CCN(Cc1cnn(C)c1C)CC3,Percent Effect,[1],-4.72%
same,Percent Effect,[2],8.81%
OC(CN1CCC(c2ccn[nH]2)CC1)c1cccc(F)c1 (configuration not stated),Percent Effect,[1],-4.71%
same,Percent Effect,[2],-2.5%
Cn1ccnc1CN1CCCN(C(=O)c2ccc3c(c2)COC3)CC1,Percent Effect,[1],0.393%
same,Percent Effect,[2],24.9%
COc1ccc(CN(C)[C@@H]2CN(C(=O)c3cccs3)C[C@H]2O)cc1,Percent Effect,[1],-4.54%
same,Percent Effect,[2],12%
CCCc1n[nH]cc1C(=O)N1CCC(c2nccn2CCOC)CC1,Percent Effect,[1],-6.36%
same,Percent Effect,[2],10%
CC(C)c1nnc2n1CCN(C(=O)c1ccc(CN(C)C)cc1)C2,Percent Effect,[1],-0.75%
same,Percent Effect,[2],17.3%
CC(C)c1cnc(CNc2c(F)cccc2-n2cccn2)o1,Percent Effect,[1],-0.919%
same,Percent Effect,[2],9.22%
O=C(O)[C@]12CCCN(Cc3ccccc3)C[C@H]1CN(c1ncccn1)C2,Percent Effect,[1],6.32%
same,Percent Effect,[2],-14.8%
Cc1cc(C)n(CC2CN(CCOc3cccc(C#N)c3)CCO2)n1 (configuration not stated),Percent Effect,[1],4.21%
same,Percent Effect,[2],33%
COCCN1C[C@@H]2CCCO[C@@H]2[C@H](NC(=O)c2cnccn2)C1,Percent Effect,[1],3.03%
same,Percent Effect,[2],-9.33%
CCN1C[C@H]2CCN(C(=O)NC3CCCC3)CC[C@H]2S1(=O)=O,Percent Effect,[1],-0.232%
same,Percent Effect,[2],-57.6%
Cc1nn(C)c(N(C)C)c1CNCC(O)c1ccccc1 (configuration not stated),Percent Effect,[1],-4.11%
same,Percent Effect,[2],-17.5%
CN(Cc1nnc(-c2ccco2)o1)CC1CCCN1c1cccnn1 (configuration not stated),Percent Effect,[1],7.29%
same,Percent Effect,[2],11.7%
COc1cccc2c1OCC(NC(=O)NC1CCN(C3CC3)CC1)C2 (configuration not stated),Percent Effect,[1],-3.21%
same,Percent Effect,[2],3.63%
CN1C(=O)C[C@@H]2[C@@H]1CCN2C(=O)c1ccc[nH]1,Percent Effect,[1],-4.63%
same,Percent Effect,[2],-6.89%
COCc1cnc2n1CCN(Cc1cccnc1)C2C (configuration not stated),Percent Effect,[1],4.46%
same,Percent Effect,[2],-10.3%
CC(O)CN1CCN(C(=O)c2cccn2Cc2ccncc2)CC1 (configuration not stated),Percent Effect,[1],-3.51%
same,Percent Effect,[2],13.7%
Cc1csc(N2CCN(CC(=O)Nc3nncs3)CC2C)n1 (configuration not stated),Percent Effect,[1],-3.09%
same,Percent Effect,[2],3.44%
O=C(c1cscn1)N1C[C@@H]2[C@@H](C1)OCC(=O)N2CC1CCCC1,Percent Effect,[1],4.1%
same,Percent Effect,[2],-48.6%
CC1Cc2ccccc2N1Cc1occc1C(=O)OCC(N)=O (configuration not stated),Percent Effect,[1],-3.97%
same,Percent Effect,[2],-1.38%
COc1ccc(C(=O)N2CCC(Nc3cccnn3)CC2)c(OC)c1,Percent Effect,[1],-0.568%
same,Percent Effect,[2],8.84%
Cc1cc(C2CCCN2CC(=O)N(CCC#N)c2ccccc2F)on1 (configuration not stated),Percent Effect,[1],3.09%
same,Percent Effect,[2],0.491%
Cc1nc(CN2CCCC(CCc3ccc(F)cc3F)C2)c[nH]1 (configuration not stated),Percent Effect,[1],-7.38%
same,Percent Effect,[2],-3.15%
COc1cc(CNC2CCCc3c2cnn3C)cc(OC)c1 (configuration not stated),Percent Effect,[1],-0.657%
same,Percent Effect,[2],18.7%
Cc1ccc(OCCC(=O)NC2CCc3nccn3C2)cc1 (configuration not stated),Percent Effect,[1],-1.56%
same,Percent Effect,[2],-18%
C=C1c2ccccc2C(=O)N1CCC(=O)N1CCNC(=O)C1,Percent Effect,[1],-2.35%
same,Percent Effect,[2],25.2%
O=C1CC(c2ccccc2)c2snc(C(=O)O)c2N1 (configuration not stated),Percent Effect,[1],-6.76%
same,Percent Effect,[2],-1.61%
Cc1cccc(-n2cc(C(=O)N3CCn4c(C)nnc4C3)nn2)c1,Percent Effect,[1],-2.42%
same,Percent Effect,[2],-92.9%
CCc1nc(C2CCCN2C(=O)CCCn2cccn2)no1 (configuration not stated),Percent Effect,[1],-0.232%
same,Percent Effect,[2],-5.5%
CCn1cc(C(=O)N2CCCC(c3[nH]ncc3S(C)(=O)=O)C2)cn1 (configuration not stated),Percent Effect,[1],-3.25%
same,Percent Effect,[2],-8.37%
COCCN1C(=O)C[C@@H]2[C@H]1CCN2C(=O)COc1ccccc1,Percent Effect,[1],-2.36%
same,Percent Effect,[2],-1.37%
